Assay outcomes from PubChem.
Giardia killer = kills Giardia lamblia | Giardia lamblia trophozoite viability | activity change, % at 7.66 µM, hits read low | 340,000 tested, 0.15% active | AID 540267; in the data active means activity change below about -80%; inconclusive means between about -30% and that limit;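 further: parasites exposed to compound for two days anaerobically before the ATP read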
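Trophozoite viability was measured as ATP-dependent luminescence, read 15-30 min after reagent addition. Before that, parasites at 100 cells/well were exposed to compounds for 48 h, anaerobically, at 37 deg C.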
KB-3-1 tox = kills parental KB-3-1 adenocarcinoma cells. 400,000 tested, 1.4% active. AID 1347075. KB-3-1 viability, CellTiter-Glo ATP luminescence, 72 h. Potency, µM (doses to about 46.1 µM), actives largely listed as cytotoxic; further: nearly all actives have a fitted effect of over 60% in size
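Screening of KB-3-1 cells (DMEM, 10% FBS, phenol-red free) ran from lowest to highest compound concentration; after 72 h at 37 °C viability was read luminescently and curves fitted.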
KB-V1 MDR tox = KB-V1 MDR subline cytotoxicity. KB-V1 MDR cells viability, CellTiter-Glo, 72 h. Potency, µM (doses to about 46.1 µM), hits mostly cytotoxic. 400,000 tested, 3.4% active. AID 1347076; further: nearly all actives have a fitted effect of over 60% in size
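Luminescent ATP read-out (CellTiter-Glo, 10 min) measures survival of drug-selected KB-V1 MDR cells after 72 h, 37 degrees C compound exposure. Medium: phenol-red-free DMEM, 10% FBS. Values from fitted concentration-response curves.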
MCF10A rereplic = DNA re-replication induction in MCF 10a cells. Potency, µM (series often up to 46.1 µM), hits mostly activators. AID 624296. 350,000 tested, 2.9% active. MCF 10A DNA re-replication, Hoechst nuclear intensity, 48 h; further: nearly all actives have a fitted effect of over 50% in size
ASM inhibitor = human S-ASM enzyme inhibition | placental ASM, HMU-PC fluorogenic substrate, 60 min | Potency, µM (series often up to 57.5 µM), usual class: inhibitors | 340,000 tested, 0.006% active | AID 504937
Target sequence (P17405 47-631 limits assumed): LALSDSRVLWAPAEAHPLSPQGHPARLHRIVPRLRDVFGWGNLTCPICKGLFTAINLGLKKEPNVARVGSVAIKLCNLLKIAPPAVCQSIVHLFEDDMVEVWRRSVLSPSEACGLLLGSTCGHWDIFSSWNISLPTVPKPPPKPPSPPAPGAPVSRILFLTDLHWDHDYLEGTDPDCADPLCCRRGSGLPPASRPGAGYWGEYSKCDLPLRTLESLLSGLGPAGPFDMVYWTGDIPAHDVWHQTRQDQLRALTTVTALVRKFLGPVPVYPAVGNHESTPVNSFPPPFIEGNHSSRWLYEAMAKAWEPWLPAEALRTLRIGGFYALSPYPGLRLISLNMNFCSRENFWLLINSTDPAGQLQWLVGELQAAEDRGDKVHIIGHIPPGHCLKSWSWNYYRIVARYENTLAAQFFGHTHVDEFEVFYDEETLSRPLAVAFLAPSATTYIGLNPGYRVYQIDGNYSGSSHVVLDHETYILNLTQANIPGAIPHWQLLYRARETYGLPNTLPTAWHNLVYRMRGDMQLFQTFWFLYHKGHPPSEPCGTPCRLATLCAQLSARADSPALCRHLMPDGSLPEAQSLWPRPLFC
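Fluorogenic HMU-PC substrate (9 uM final) is turned over by placental ASM in 60 min at 37 C after a 10 min compound preincubation. Reaction ended by alkaline stop (pH 10), with fluorescence read at 386/447 nm.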
SW480 rereplic = DNA re-replication induction in SW480 cells; SW480 DNA re-replication, Hoechst DNA content imaging, 48 h; Potency, µM (titrated, usually from 46.1 µM), hits mostly activators; 340,000 tested, 1.8% active; AID 624297; further: nearly all actives have a fitted effect of over 55% in size
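Compounds, transferred as 23 nL by pin tool, were incubated with cells for 48 hr; DNA content per nucleus was then quantified by Hoechst staining and fluorescence plate imaging.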
Hits are given with their value; 0 = inactive; ? = inconclusive; - = no result shown; ! = not confirmed by another sample; [ ] = another dose, or the depositor's remark. Only some compounds are listed: those with a hit (about 6.9% of all), similar ones and a draw of the others. Unless noted, the call rests on the fitted dose curve; in most records, active means well fitted curve in the direction sought with a large enough effect; inconclusive means small, poorly fitted or top-dose-only effect, or another doubt; inactive means no such curve, though single readings can be large; an effect the other way counts as inactive or inconclusive.

SMILES	Giardia killer	KB-3-1 tox	KB-V1 MDR tox	MCF10A rereplic	ASM inhibitor	SW480 rereplic
CCC(C)n1ncn(-c2ccc(N3CCN(c4ccc(O)cc4)CC3)cc2)c1=O (centres undefined)	0	1.5µM	0	?	0	0
O=C(COC(=O)c1cc(S(=O)(=O)N2CCCCC2)ccc1N1CCOCC1)c1ccc(Cl)cc1	0	0	0	0	0	6.5µM
COc1cc(NC(=O)CSc2nc3nc(C)c(Cc4ccc(C)cc4)c(C)n3n2)cc(OC)c1	-	0	0	-	-	-
COc1ccc(-c2c[n+](CC(=O)OC3CC(C)CCC3C(C)C)c3n2CCC3)cc1 (centres undefined)	0	0	0	0.82µM	0	0
Cc1ccc(Cl)cc1N1CCN(CCCNC(=O)C2COc3ccccc3C2)CC1 (centres undefined)	-	21µM	0	-	-	-
COc1ccc(-c2oc3ncn4nc(-c5ccccc5OC)nc4c3c2-c2ccc(OC)cc2)cc1	-	0	0	-	-	-
COc1ccccc1CNC(=O)c1ccc(-c2nc(CS(=O)(=O)c3ccc(C)cc3)c(C)o2)cc1	-	0	0	-	-	-
COc1ccccc1NC(=O)CSc1nc(O)cc(=O)n1-c1ccccc1OC	0	0	0	14.6µM	0	0
COc1cccc(C(=O)Nc2nc(-c3ccc(S(=O)(=O)N4CCOCC4)cc3)cs2)c1	0	0	0	0	0	0
COC(=O)c1c(-c2ccc(OC)c(OC)c2)csc1N	0	0	0	0	0	0
CCN1C(=O)/C(=C\c2ccc(-c3ccc([N+](=O)[O-])cc3OC)o2)SC1=Nc1cccc(C(=O)O)c1	0	0	0	0	0	0
COC(=O)c1sccc1NC(=O)CSc1ccc(Cl)cc1	0	0	23µM	0	0	0
CCC1CCCCN1c1nc(-c2ccncc2)nc2ccccc12 (centres undefined)	0	?	?	23µM	0	?
Cc1[nH]n(-c2ccccc2)c(=O)c1/C=N/NC(=O)c1ccccc1F	0	?	0	?	0	2.31µM
O=C(NCC1CCCO1)C1c2ccccc2C(=O)N1C1CCCCCCC1 (centres undefined)	0	0	7.3µM	0	0	0
Cc1ccc2c(CN(C)Cc3ccc(Cl)cc3)cc(=O)oc2c1	0	0	0	?	0	0
Cn1c(=O)oc2cc(S(=O)(=O)N3CCC(C(=O)N4CCN(c5ccccc5F)CC4)CC3)ccc21	-	0	0	-	-	-
Cc1ccc(S(=O)(=O)CC(=O)Nc2nc(-c3ccccc3)cs2)cc1	0	0	18µM	0	0	0
Cc1ccc(-c2nc(C(=O)NCc3ccc(Cl)cc3)c3n2CCCCC3)cc1	-	?	13µM	-	-	-
CCc1nc(Nc2ccncc2)c2oc3ccccc3c2n1	0	8.2µM	0	?	0	18µM
CCOC(=O)c1[nH]c(CSc2nnc(-c3ccc(OC)cc3)o2)c(C(=O)OCC)c1C	0	0	?	16µM	0	0
Cc1ccc(-c2cc(C(F)(F)F)n3nc(C(=O)N4CCN5CCCC5C4)cc3n2)cc1 (centres undefined)	0	0	0	?	0	?
CC1=CC(=C(C#N)c2nc3ccccc3s2)C=C(C)N1CC1CCCO1 (centres undefined)	0	0	0	13µM	0	23.1µM
O=C(Nc1cccc(S(=O)(=O)N2CCCCC2)c1)c1ccc(S(=O)(=O)C(F)F)cc1	0	?	7.3µM	0	0	0
NC(=O)C1CCN(CCS(=O)(=O)c2ccc(Cl)cc2)CC1	0	0	0	?	0	18µM
SMILES	Giardia killer	KB-3-1 tox	KB-V1 MDR tox	MCF10A rereplic	ASM inhibitor	SW480 rereplic
c1ccc2nc(-c3ccc(N4CCOCC4)cc3)ccc2c1	?	0	0	0[0.0737 µM]	0	0
CCCCCCCCNC(=O)/C(C#N)=C/c1ccc(SC)cc1	0	0	21µM	0	0	2.1µM
CC(C)(C)C1CCc2c(sc(NC(=O)C3CCCO3)c2C(N)=O)C1 (centres undefined)	0	0	0	17.8µM	0	?
CC1CCN(CC(=O)Nc2nc(-c3ccccc3)cs2)CC1	0	0	0	?	0	0
CCCCCCCCNc1ncnc2ccccc12	0	0.65µM	0.18µM	0	0	?
CCn1c(=O)c2cc(C(=O)Nc3cc(C)c(Cl)cc3OC)sc2c2ccccc21	-	0	0	-	-	-
Cc1ccc(CSc2nnc(CS(=O)Cc3ccc(Cl)cc3Cl)n2C)cc1 (centres undefined)	0	0	?	0	0	0
CCOc1ccc(-c2nn(-c3ccccc3)cc2/C=C2\SC(N)=NC2=O)cc1C	0	?	0	10µM	0	0
N#Cc1c(-c2ccc(F)cc2)c(-c2ccc(F)cc2)nn(CCO)c1=O	0	3.7µM	8.2µM	5.8µM	0	3.3µM
Cc1ccc(SC(CC(=O)c2ccc(F)cc2)C(=O)O)cc1 (centres undefined)	0	0	0	?	0	0
COc1ccc(/C=C\c2nccc3c2[nH]c2ccccc23)cc1	0	0	0	-	-	-
COc1ccc2nc(N3C(=O)C(O)=C(C(=O)c4ccco4)C3c3ccc(C)o3)sc2c1 (centres undefined)	0	0	?	?	0	0
CCN(CC(=O)Nc1ccc2c(c1)OCCO2)Cc1cc(=O)oc2c(C)c(C)ccc12	0	0	4.1µM	0	0	0
Cc1ccn2c(Nc3ccccc3C)c(-c3ccncc3)nc2c1	0	0	23µM!	0	0	?
CCSc1oc(-c2ccco2)nc1S(=O)(=O)c1ccc(F)cc1	0	0	16µM	0	0	0
COc1ccc(OC)c(CCNc2ncnc3onc(-c4ccc(F)cc4)c23)c1	-	?	0	-	-	-
O=[N+]([O-])c1c(NCCO)cc(N2CCCCC2)c2nonc12	0	0	0	0	0	0
CC(=O)c1c(C)[nH]c(C(=O)NCc2ccccc2Cl)c1C	0	0	23.1µM	0	0	0
CCCCOc1ccc(C(=O)NCC(c2ccc(Cl)cc2)N2CCOCC2)cc1 (centres undefined)	-	0	0	-	-	-
Cc1cc(N2CCN(c3nc4ccccc4s3)CC2)n2ncnc2n1	0	2.6µM	1µM	0	0	0
C=CCn1c(SCC(=O)c2[nH]c(C)c(C(=O)OCC)c2C)nc2scc(-c3ccc(OC)c(OC)c3)c2c1=O	0	0	?	3.3µM	0	13µM
CN(C)C(CNS(=O)(=O)c1cc([N+](=O)[O-])ccc1Cl)c1ccco1 (centres undefined)	0	0	0	0	0	0
COc1ccccc1C(=O)NCCC(=O)NCCCSc1ccccc1	0	0	20.6µM	0	0	0
COc1ccc(-c2cc(=O)c3cc(O)ccc3o2)cc1	0	0	?	0	0	0
COc1ccc(CCN2C(=O)CSC2=S)cc1OC	0	6.5µM	5.8µM	12µM	0	15µM
CCC(C(=O)N1CCN(c2ccccc2OC)CC1)c1ccccc1 (centres undefined)	0	?	21µM	?	0	0
